Most compounds without a hit are left out; they make up all but 4.1% or so of the library.
MITF TRPM1 inh – inhibitors of MITF-dependent TRPM1 promoter reporter, primary screen, cell-based, SK-MEL-5, single point, luciferase | SK-MEL-5 TRPM1 promoter luciferase, 24 h | inhibition, % at 12.5 µM | 0.83% of 330,000 active | AID 488899, 2010;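 active = mean inhibition across replicates of 60% or more, whatever share of single replicates reaches that level; inconclusive = some that reach 60%, reason not given; inactive = mean inhibition across replicates below 60%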
TROY signal inh – inhibitors of TROY-driven NF-kB signaling, primary screen, Q293 LMP1-TROYcd cells, NF-kB luciferase, uHTS; Q293 LMP1-TROYcd NF-kB luciferase reporter, 4 h; inhibition, % at 10 µM; 0.98% of 360,000 active;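 active = compounds whose plate-normalised and pattern-corrected inhibition of the luciferase reporter signal at the single screening dose is 50% or more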
LMP1 NFkB inh – EBV LMP1-driven NF-kappaB luciferase reporter inhibitors, primary screen, cell-based, luminescence, single point. LMP1-induced NF-kappaB luciferase reporter cells. inhibition, % at 12.5 µM. 0.69% of 350,000 active; in the data active = inhibition above about 41%; inconclusive = no clear call, values can overlap the other calls
Shn3 3UTR inh – reduction of Shn3 3'UTR firefly luciferase signal, primary screen, Schnurri-3 inhibitor project, cell-based, Clone20 osteoblasts, set 2 | 0.52% of 360,000 active | inhibition, % at 12.5 µM | Clone20 osteoblast Shn3 3'UTR firefly luciferase, 24 h;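 active = mean inhibition of at least 75% with every replicate also reaching 75%; inconclusive = mean inhibition at least 75% but some replicate below; inactive = mean inhibition below 75%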
Peg3 prom inh – Peg3 promoter-driven luciferase inhibitors, primary screen, cell-based, HeLa, luciferase luminescence. AID 588405, 2011. inhibition, % at 20 µM. 1.7% of 360,000 active. HeLa PEG-Prom luciferase reporter, overnight;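 active = inhibition of at least 50% at 20 µM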
TWEAK-Fn14 inh – inhibitors of TWEAK-Fn14 signaling, primary screen, luciferase reporter cells, uHTS; TWEAK-stimulated Fn14 reporter cells, luciferase luminescence, 8 h; inhibition, % at 10 µM; 2% of 360,000 active; in the data active = inhibition above about 50%
Each line names hits and unclear results; the compound was inactive in the other large screens.

O=C(COC(=O)c1ccc2c(c1)S(=O)(=O)N=C1CCCCCN12)NCCc1ccc(F)cc1	none
COc1ccc(-c2sc3cc4c(cc3c2-c2ccc(OCCN3CCCCC3)cc2)OCO4)cc1	Peg3 prom inh 90
CCOc1cccc(/C=N/NC(=O)c2cc(C3CC3)[nH]n2)c1O	MITF TRPM1 inh 61.4, Shn3 3UTR inh 94.5
O=C(CSc1ncnc2scc(-c3ccc(Cl)cc3)c12)NCc1ccc2c(c1)OCO2	TWEAK-Fn14 inh 85.9
CN1CCN(CCCNC(=O)c2ccc(/C=C3/Sc4ccccc4N(Cc4cccc(Cl)c4)C3=O)cc2)CC1	TROY signal inh 52, Peg3 prom inh 84
C#Cc1cccc(Nc2nc(NCc3ccccc3OC)nc3ccsc23)c1	TWEAK-Fn14 inh 74.0 (no result: MITF TRPM1 inh, LMP1 NFkB inh)
O=C(O)c1ccc2c(=O)[nH]c(CCl)nc2c1	none
O=C(Nc1cccc(NC(=O)c2ccc([N+](=O)[O-])o2)c1)c1ccco1	MITF TRPM1 inh 64, Peg3 prom inh 57
Cc1ccc(OCC(=O)N2CCC(C)CC2)c([N+](=O)[O-])n1	none
Cc1cc(C)nc(/N=C(\N)Nc2ccc(OCCC(C)C)cc2)n1	MITF TRPM1 inh 65.1, Peg3 prom inh 106.6
Nc1ccc(C=C2C=Cc3ccccc32)cc1	none
O=C(Nc1ccccc1C(=O)N1CCCCCC1)c1cccc(S(=O)(=O)N2CCOCC2)c1	none
COc1ccc(/C=N/NC(=O)c2cccnc2)cc1CSc1nc2ccccc2s1	TROY signal inh 50, TWEAK-Fn14 inh 52
COc1ccc(OC)c(NC(=O)c2cccc(N3C(=O)C4C5C=CC(C6CC56)C4C3=O)c2)c1 (centres undefined)	TWEAK-Fn14 inh 53
CSc1ccccc1NC(=O)CN(C)CC(=O)Nc1ccc(Cl)cc1F	none
NC(=O)COc1ccccc1C1=NO[C@@](CC(=O)O)(C(=O)Nc2ccc3c(c2)OCCO3)C1	none (no result: LMP1 NFkB inh)
CC(=O)Oc1ccc(/C=C2/Oc3ccccc3C2=O)cc1	none
C=CCNC(=S)N/N=C(\C)c1ccccn1	LMP1 NFkB inh 79.6, Shn3 3UTR inh 91.5, Peg3 prom inh 74.7, TWEAK-Fn14 inh 108.4
COc1ccc(C(=O)CSc2n[nH]c(C)n2)cc1[N+](=O)[O-]	none
CCOC(=O)C1CCN(c2ncnc3c2cnn3-c2ccc(OC)cc2)CC1	none
O=C1c2ccc3c4c(ccc(c24)C(=O)N1CCCCO)C(=O)N(CCCCO)C3=O	MITF TRPM1 inh 102.2
Cc1cc(N=Cc2c(O)ccc3cc(Br)ccc23)no1	LMP1 NFkB inh 56
Cc1ccc(CNC(=O)c2ccc(N3CCC4(CC3)CC(c3cccc(Br)c3)=NO4)c(NC(=O)c3ccc(Cl)c([N+](=O)[O-])c3)c2)cc1	none
CCOc1ccc(/C=C2\CCC(C3CCCC3)C2=O)cc1 (centres undefined)	none
O=C(Cc1ccccc1F)Nc1nc(-c2ccc(F)c(F)c2)cs1	TROY signal inh 72
CCOC(=O)C1=C(CS(=O)(=O)c2ccccc2)NC(=O)NC1c1cc(OC)c(O)c(OC)c1 (centres undefined)	none
Cn1c(=O)c2c(nc(NCc3ccco3)n2C/C=C/c2ccccc2)n(C)c1=O	LMP1 NFkB inh 42, Shn3 3UTR inh 88, TWEAK-Fn14 inh 55
CCN(CC)S(=O)(=O)c1ccc(C(=O)Nc2ccc(Cc3ccncc3)cc2)cc1	TWEAK-Fn14 inh 58
CC(=O)Nc1ccc(S(=O)(=O)N[C@@H](C)C(=O)OCC(=O)c2ccc[nH]2)cc1	none
O=C(Cc1c(F)cccc1Cl)N1CCN(S(=O)(=O)c2cccs2)CC1	none
Cc1nc(NCc2ccco2)c2c(C)c(C)sc2n1	Peg3 prom inh 88
COc1ccc(/C=C/C(=O)Nc2ccccc2C(=O)O)cc1OC	TROY signal inh 84, TWEAK-Fn14 inh 98
COC(=O)Cc1ccc(NC(=S)N2CCN(c3cc(Cl)ccc3C)CC2)cc1	TWEAK-Fn14 inh 56
Cc1ccc(NC(=O)c2cnn(-c3ccccc3)c2C)c(C)c1	none
O=S(=O)(NC(CO)Cc1ccccc1)c1ccc(Br)cc1F (centres undefined)	none
O=c1c2ccccc2ncn1-c1ccc2c(c1)OCCO2	TWEAK-Fn14 inh 51
CCOc1ccc(N2CC(C(=O)N3CCc4ccccc43)CC2=O)cc1 (centres undefined)	none
COC(=O)c1sccc1NC(=S)N1CCN(c2ccccc2F)CC1	none
Cc1cccc(C(C)C)c1NC(=O)COC(=O)c1cccc(S(=O)(=O)N2CCc3ccccc3C2)c1	Peg3 prom inh 60
COc1ccc(C(=O)O/N=C(\N)Cc2ccc(Cl)cc2)cc1OC	Peg3 prom inh 113, TWEAK-Fn14 inh 72
NC(=O)CSc1nc2cc3c(cc2c(=O)n1CCCC(=O)NCc1ccc2c(c1)OCO2)OCO3	LMP1 NFkB inh 44.9
CCCC(c1nnnn1Cc1ccc(OC)cc1)N1CCN(c2ccccc2)CC1 (centres undefined)	Shn3 3UTR inh 89
CC(C)(C)c1cc(C(=O)N/N=C/c2ccc(F)cc2)n(-c2ccccc2)n1	none
CCOC(=O)C1CCN(C(=O)/C=C/c2ccccc2OC)CC1	TWEAK-Fn14 inh 59
OC(COc1ccccc1)CN1CCN(CC(O)COc2ccccc2)CC1 (centres undefined)	none
CSc1ccc(/C=N/NC(=O)c2ccc(-n3cnnn3)cc2)cc1	TWEAK-Fn14 inh 55.2
CN(C)S(=O)(=O)c1ccc(C(=O)NC(=O)CSc2nncs2)cc1	none (no result: MITF TRPM1 inh)
Cc1ccc2nc(SCC(=O)N3CCOCC3)[nH]c2c1	none
CCCSc1ccc([C@@H]2[C@H]3C(=O)N(C)C(=O)[C@H]3[C@]3(C(=O)OC)CCCN23)cc1OC	LMP1 NFkB inh 85
CC(=NNC(=S)Nc1ccccc1Cl)c1ccccn1	LMP1 NFkB inh 57.2, Shn3 3UTR inh 90.3
COc1ccc(OC)c(-c2csc(NC(=O)COC(=O)C3(C)CC3(Cl)Cl)n2)c1 (centres undefined)	none
CCCCn1c2c(c(=N)c3c1CCC3)CCC2	none
CNc1cccnc1C=NNC(N)=S	LMP1 NFkB inh 67, Shn3 3UTR inh 94
Cc1c(NC(=O)c2cccc(NC(=O)COc3ccccc3)c2)c(=O)n(-c2ccccc2)n1C	none
O=S1(=O)CCOC[C@H](c2ccccc2)N1Cc1cccc(Cl)c1	none
